Measurements taken from publication PMC4336329 (PLoS ONE, 2015).
About 14,000 (4.5%) of roughly 310,000 compounds showed an effect of 50% or more. Effects have a minus sign here. This excerpt belongs to a sample that is enriched for strong results.

Molecular target: human ether-à-go-go-related gene (hERG) potassium channel (human, UniProt Q12809)
Assay: primary screen, population patch clamp on CHO cells stably expressing hERG; higher = less effect of the substance
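Also: peak tail current of the secondary pulse compared with the same well before compound.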

Chain of human ether-à-go-go-related gene (hERG) potassium channel (Q12809 whole entry, looked up): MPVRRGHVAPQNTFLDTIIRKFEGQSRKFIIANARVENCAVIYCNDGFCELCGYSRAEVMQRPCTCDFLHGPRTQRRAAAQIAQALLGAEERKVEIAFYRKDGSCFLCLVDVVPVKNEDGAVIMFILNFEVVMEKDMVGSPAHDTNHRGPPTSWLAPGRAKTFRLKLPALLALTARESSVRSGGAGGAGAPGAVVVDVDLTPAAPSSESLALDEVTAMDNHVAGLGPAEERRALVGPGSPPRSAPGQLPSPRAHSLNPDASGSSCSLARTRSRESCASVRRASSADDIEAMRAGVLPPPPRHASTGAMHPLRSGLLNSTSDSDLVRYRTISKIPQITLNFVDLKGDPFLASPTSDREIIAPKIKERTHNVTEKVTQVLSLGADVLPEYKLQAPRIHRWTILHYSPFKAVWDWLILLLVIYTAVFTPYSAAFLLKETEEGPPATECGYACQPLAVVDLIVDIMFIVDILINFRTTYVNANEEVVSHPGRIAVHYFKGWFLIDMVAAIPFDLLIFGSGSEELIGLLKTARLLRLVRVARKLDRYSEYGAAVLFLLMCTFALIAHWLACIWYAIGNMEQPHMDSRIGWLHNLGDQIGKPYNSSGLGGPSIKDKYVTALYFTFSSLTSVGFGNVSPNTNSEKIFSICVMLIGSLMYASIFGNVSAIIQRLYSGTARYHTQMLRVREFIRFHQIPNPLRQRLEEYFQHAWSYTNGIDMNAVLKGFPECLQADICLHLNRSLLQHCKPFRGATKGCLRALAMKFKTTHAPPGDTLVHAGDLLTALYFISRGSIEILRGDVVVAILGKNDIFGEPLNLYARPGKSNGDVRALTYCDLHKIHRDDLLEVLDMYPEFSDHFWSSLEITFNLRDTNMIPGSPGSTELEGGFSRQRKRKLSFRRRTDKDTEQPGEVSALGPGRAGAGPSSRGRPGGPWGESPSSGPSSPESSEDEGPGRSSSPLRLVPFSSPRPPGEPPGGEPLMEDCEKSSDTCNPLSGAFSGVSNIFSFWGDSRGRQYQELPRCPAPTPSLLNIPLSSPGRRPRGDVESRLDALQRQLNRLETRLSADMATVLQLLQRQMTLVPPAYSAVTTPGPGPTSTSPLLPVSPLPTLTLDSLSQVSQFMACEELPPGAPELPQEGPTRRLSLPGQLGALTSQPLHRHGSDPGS

Structure (SMILES) | hERG current change (%, negative = inhibition) at 10uM
COc1ccc(-n2ccnc2CN2CCN(C3CCCC3)C(CCO)C2)cc1 (stereo not shown) | -29.1%
Cc1ccc(C)c(/C=C/C(=O)c2ccccc(=O)c2O)c1 | -50.7%
CCN(CC)c1ccc(C=C2C(=O)OC3(CCCCC3)OC2=O)cc1 | 7.76%
O=C(COc1cccc2c1CCN(Cc1ccc(Br)cc1)C2=O)N1CCOCC1 | -58.4%
O=C(C[n+]1ccccc1)Nc1nc2ccccc2s1.[Cl-] | 0.223%
CC12CC3(C)CC(C)(C1)CC(C(=O)NC(=S)NC(C)(C)C)(C2)C3 | 13.3%
COC(=O)Cn1c(C)c(C(C)=O)c(C(C)=O)c1C | 14.1%
COc1ccc(C)c2sc(N(CCN(C)C)C(=O)c3ccc4ccccc4c3)nc12.Cl | -20.7%
CCN(CC)CCCN=Cc1c(O)n(-c2cccc(C)c2)c(=O)c2ccccc12 | -42.8%
CC1CN(S(=O)(=O)c2ccc(C(=O)Nc3sccc3C(N)=O)cc2)CC(C)O1 (stereo not shown) | -10.8%
O=C(NCCS(=O)(=O)N1CCN(c2ccc(F)cc2)CC1)c1ccc(Br)o1 | -60.1%
O=C(c1ccc(CNS(=O)(=O)c2ccccc2)cc1)N1CCN(c2ccccn2)CC1 | -28.5%
COc1ccc(CNC(=O)COC(=O)c2ccco2)cc1 | 28.3%
CCCCn1c(NC(=O)c2ccco2)c(C(=O)OCC)c2nc3ccccc3nc21 | -42.1%
COc1ccc(CNCCc2cccc(F)c2)c2ccccc12.O=C(O)C(=O)O | -74%
Cc1c(Cl)cccc1N1CC(C)(C)C1=O | -2.95%
O=C(CN(Cc1ccccc1)C(=O)c1ccc2c(c1)OCCO2)NCc1ccc2c(c1)OCO2 | -59%
COc1cc(/C=N/NS(=O)(=O)c2ccc3ccccc3c2)ccc1OCCN1CCOCC1 | -39.5%
CCN(C1=NS(=O)(=O)c2ccccc21)N(CC)S(=O)(=O)c1ccc(C)cc1 | 19.8%
COc1ccc(N(CC(=O)Nc2cccnc2)S(=O)(=O)c2ccc(C)cc2)cc1Cl | -16.9%
O=S(=O)(NCc1ccccn1)c1ccc2c(c1)OCCO2 | 10.5%
O=C(O)C1CCN(C(=O)Cc2ccccc2)CC1 | 6.27%
COc1ccc(CNC(=O)Cn2cc([N+](=O)[O-])cn2)cc1 | 16.1%
CC(C)N1CCc2c(sc(NC(=O)C3CCCCC3)c2C(N)=O)C1.Cl | -21.7%
Cc1cc(C)c2nc(N3CCC(C(=O)NCCCN4CCCCC4)CC3)sc2c1 | -37.2%
COc1ccc2ccccc2c1CNC(C)c1ccccc1.O=C(O)C(=O)O (stereo not shown) | -44.4%
Cc1ccc(CN2CCSc3ccc(C(=O)N4CCN(c5ncccn5)CC4)cc32)cc1 | 19%
O=C(CCNS(=O)(=O)c1ccc(Br)cc1)NCc1ccc2c(c1)OCO2 | -3.3%

Structure (SMILES) | hERG current change (%, negative = inhibition) at 10uM
CCCCNCC(O)(c1ccc(Cl)cc1)c1ccc(Cl)cc1 | -68%
CN(CC(=O)Nc1ccc(F)cc1)C(=O)c1cc(-c2ccco2)nc2ccccc12 | -32.5%
Cc1ccc(NC(=O)CCSc2nnc(-c3ccco3)o2)cc1 | 9.02%
COc1ccc(/C=N/NC(=O)Cn2cnc3ccccc3c2=O)cc1OC | -6.77%
CCC1(C)Cc2nc3[nH]c(=S)n(-c4ccccc4)c(=O)c3cc2CO1 (stereo not shown) | 17.6%
CCOc1ccc(NC(=O)CN(C)C(=O)Cn2cnc3c2c(=O)n(C)c(=O)n3C)cc1OCC | 5.62%
S=C(Nc1ccccc1Cl)N(Cc1cccnc1)Cc1ccco1 | -4.94%
Cc1ccc(N/C(N)=N/c2nc(C)cc(N3CCCCC3)n2)c(C)c1 | -83%
CCOC(=O)c1cccc(COC(=O)c2cccc(-c3nnc(-c4ccccc4)o3)c2)c1 | -2.94%
Cc1ccc(NC(=O)CSc2nnc(-c3cnccn3)n2C)cc1C | -5.78%
Cc1cc2nc(-c3cccc(NC(=O)c4ccc(Br)o4)c3C)oc2cc1C | 5.67%
O=C1C=C(NCc2ccco2)CC(c2ccc(Cl)cc2)C1 (stereo not shown) | -61.5%
CC(C)N1CCC(N2CCN(Cc3ccc(-c4ccc(Cl)cc4)o3)CC2CCO)CC1 (stereo not shown) | -64.5%
CCOc1ccc(C(=O)N(C)C2CCS(=O)(=O)C2)cc1 (stereo not shown) | 18.3%
Cc1ccc(N2CC(C(=O)NCc3n[nH]c(=O)c4ccccc34)CC2=O)cc1C (stereo not shown) | -13.5%
COc1cccc(NC(=O)c2c(F)cccc2F)c1 | -6.78%
c1ccc(CN2CCN(c3ncnc4c3[nH]c3ccccc34)CC2)cc1 | -62.5%
CN(CCOc1ccccc1)C(=O)c1ccc(N2CCCC2)c([N+](=O)[O-])c1 | -27.5%
O=C(NC(Cc1c[nH]c2ccccc12)C(=O)O)c1ccccc1 (stereo not shown) | 1.22%
CCN(CC)C(=O)CSc1nc2ccsc2c(=O)n1CCCC(=O)NCCc1ccc(S(N)(=O)=O)cc1 | 24.7%
COc1ccc(NC(=O)CN2CCOCC2)cc1.O=C(O)C(=O)O | 13%
Fc1ccccc1-c1nnc2c3ccccc3nc(N3CCOCC3)n12 | -9.92%
O=C1/C(=C\c2ccsc2)NC(=S)N1c1ccccc1 | 15.4%
COc1cc(CN(C)Cc2nc3cc(C(F)(F)F)ccc3c(=O)[nH]2)ccc1OC(F)F | -66.5%
Cc1ccc(C)c(S(=O)(=O)NCCCc2ccccc2)c1 | -1.65%
Cc1cc(C)nc(/N=C(\N)Nc2ccc([N+](=O)[O-])cc2)n1 | -25%
CS(=O)(=O)c1ccc2nc(NC(=O)c3cc(-c4ccccc4)nn3-c3ccccc3)sc2c1 | 8.38%
